From the supplement of paper PMC10646978
± gives the standard deviation.

Legend:
Details in all cases: modulator concentration 10 µM
[1] = tested on: RAW-Dual (murine macrophage reporter line); assay: NF-kB reporter (SEAP) activity fold change vs agonist alone; higher = enhanced NF-kB activity
In short: (§1)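 In 384-well plates holding 50 000 RAW-Dual murine macrophage reporter cells per well, compound at 10 μM final was pre-incubated for 1 hour at 37 °C, after which a PRR agonist was added overnight. Supernatant SEAP read with QUANTI-Blue at 620 nm absorbance reported NF-κB, and Lucia luciferase read with QUANTI-Luc luminescence reported IRF. Fold change values come from dividing each reporter signal by the mean of agonist-only control wells on the same plate, averaged over replicate plates with propagated errors.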

[2] = tested on: RAW-Dual (murine macrophage reporter line); assay: IRF reporter (Lucia luciferase) activity fold change vs agonist alone; higher = enhanced IRF activity
In short: as §1

[3] = tested on: RAW-Dual (murine macrophage reporter line); assay: viability score (confluency relative to resting cells, overnight) (fraction); higher = more viable, active = viable (0.7 or more)
In short: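 A compound met the cutoff when both of two confluency masks exceeded 70% of resting cells. Those masks were made with IncuCyte software from IncuCyte images of RAW-Dual macrophages treated overnight at 10 μM final. This is the basis of the viability score, which is confluency relative to resting cells.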

[4] = agonist: CpG ODN 1826 0.5 ug/mL

SMILES	NF-kB reporter [1, 4]	NF-kB reporter ([1]; agonist: LPS 0.1 ug/mL)	NF-kB reporter ([1]; agonist: MPLA […])	IRF reporter ([2]; agonist: 3'3'-cGAMP 10 ug/mL)	IRF reporter ([2]; agonist: LPS 0.1 ug/mL)	IRF reporter ([2]; agonist: MPLA […])	viability score [3]
COc1ccc(NC(=O)Cc2cn(Cc3ccccc3)c3ccccc23)cc1OC	0.629 ± 0.035	1.2 ± 0.096	1.57 ± 0.13	0.701 ± 0.032	1.24 ± 0.27	1.39 ± 0.4	0.96 (active)
CCCOc1cccc(C=C2N=C(c3ccc(Cl)c([N+](=O)[O-])c3)OC2=O)c1	0.993 ± 0.094	1.07 ± 0.072	0.912 ± 0.055	1.02 ± 0.041	1.55 ± 0.17	1.04 ± 0.15	1.01 (active)
CC(C)n1cnc(S(=O)(=O)N2CCC(S(=O)(=O)c3nccn3C)CC2)c1	0.36 ± 0.028	0.842 ± 0.067	0.663 ± 0.048	0.935 ± 0.026	1.34 ± 0.14	1.14 ± 0.084	0.878 (active)
O=c1cc(O)nc(SCc2c(F)c(F)c(F)c(F)c2F)[nH]1	1.01 ± 0.08	0.913 ± 0.07	1.05 ± 0.049	0.646 ± 0.066	1.01 ± 0.1	1.03 ± 0.21	1 (active)
NC(=O)C1CCCc2c1[nH]c1ccc(Cl)cc21 (configuration not stated)	1.07 ± 0.15	1.1 ± 0.14	0.878 ± 0.05	0.959 ± 0.044	1.19 ± 0.25	1.24 ± 0.098	0.959 (active)
CC(=O)Nc1ccc2nc(NC(=O)c3ccco3)sc2c1	1.05 ± 0.083	1.03 ± 0.09	0.95 ± 0.072	0.827 ± 0.046	1.03 ± 0.069	0.744 ± 0.084	1 (active)
COc1ccc2sc(C)[n+](CCCS(=O)(=O)[O-])c2c1	0.951 ± 0.088	1.08 ± 0.074	0.923 ± 0.064	0.923 ± 0.086	1.05 ± 0.12	1.1 ± 0.3	1 (active)
CC1CC(OC(=O)C(O)c2ccccc2)CC(C)(C)N1C (configuration not stated) [Prestw-794]	1.07 ± 0.17	1.25 ± 0.12	1.02 ± 0.08	0.97 ± 0.027	1.09 ± 0.2	1.22 ± 0.15	1 (active)
COc1cccc2cc(C(=O)NCc3nn(C4CCCC4)c(=O)c4ccccc34)oc12	0.976 ± 0.053	1.1 ± 0.086	0.846 ± 0.096	0.827 ± 0.062	1.2 ± 0.24	0.848 ± 0.39	1.02 (active)
O=C(/C=C/c1cccc(S(=O)(=O)Nc2ccccc2)c1)NO	2.21 ± 0.11	1.73 ± 0.14	2.67 ± 0.12	0.0696 ± 0.0082	0.285 ± 0.017	0.404 ± 0.12	0.0713 (inactive)
O=S(=O)(NCCn1ccn2nccc12)c1ccccc1Br	0.86 ± 0.053	0.904 ± 0.091	1.02 ± 0.065	0.989 ± 0.049	1.14 ± 0.18	1.23 ± 0.34	0.983 (active)
Cc1cc(OC2CN(C(=O)Cn3cnc4ccccc43)C2)cc(=O)n1C1CC1	1.16 ± 0.11	1.09 ± 0.099	0.97 ± 0.026	1 ± 0.04	1.06 ± 0.06	0.955 ± 0.092	0.997 (active)
CCC(C(=O)NCc1ccnc(-c2ccncc2)c1)c1ccccc1 (configuration not stated)	1.27 ± 0.09	1.1 ± 0.084	1.12 ± 0.03	0.574 ± 0.029	0.654 ± 0.086	0.545 ± 0.12	0.994 (active)
CN(C)C(=O)COC(=O)Cc1ccc(OC(=O)c2ccc(NC(=N)N)cc2)cc1.CS(=O)(=O)O	1.04 ± 0.045	0.913 ± 0.083	1.01 ± 0.079	1.07 ± 0.049	1.21 ± 0.22	1.25 ± 0.4	0.829 (active)
CC(=O)O.CCN(CC)CC#CC1(O)CCCCC1	0.854 ± 0.083	0.981 ± 0.058	0.914 ± 0.059	0.902 ± 0.078	1.21 ± 0.14	1.06 ± 0.07	1.01 (active)
O=C(Nc1ccc(S(=O)(=O)Nc2ccc(F)cc2)cc1)C(F)(F)F	0.992 ± 0.11	1.03 ± 0.069	0.93 ± 0.061	1.12 ± 0.027	1.37 ± 0.22	1.14 ± 0.098	1.01 (active)
Clc1ccc2c(c1)CCc1cccnc1C2=C1CCNCC1	0.345 ± 0.04	0.654 ± 0.052	0.814 ± 0.048	0.505 ± 0.026	0.81 ± 0.14	0.754 ± 0.15	0.36 (inactive)
CN(C)CC/C=C1/c2ccccc2Sc2ccc(Cl)cc21	0.942 ± 0.058	1.02 ± 0.085	1.08 ± 0.078	0.925 ± 0.043	1.08 ± 0.19	1.23 ± 0.38	1.02 (active)
CCOC(=O)C1=C(C)NC(C)=C(C(=O)OC)C1c1cccc(Cl)c1Cl (configuration not stated)	0.824 ± 0.081	0.603 ± 0.053	0.764 ± 0.068	1.13 ± 0.06	1.35 ± 0.095	1.03 ± 0.17	0.859 (active)
COc1ccc2cc(Br)ccc2c1CC(=O)O	0.759 ± 0.06	0.954 ± 0.045	1.01 ± 0.087	0.918 ± 0.043	1.29 ± 0.076	1.33 ± 0.19	1.02 (active)
CCCCC1=NC2(CCCC2)C(=O)N1Cc1ccc(-c2ccccc2-c2nn[nH]n2)cc1	1.05 ± 0.079	0.951 ± 0.08	0.978 ± 0.026	0.948 ± 0.052	1.01 ± 0.15	0.945 ± 0.18	1 (active)
CCc1cc2c(-c3ccccc3)cc(=O)oc2cc1OC(C)=O	0.702 ± 0.12	1.09 ± 0.088	0.886 ± 0.085	0.974 ± 0.069	1.07 ± 0.3	1.07 ± 0.21	1 (active)
N#Cc1c(N=Cc2ccc(Br)cc2)sc2c1CCCC2	0.782 ± 0.075	1 ± 0.067	0.964 ± 0.033	0.896 ± 0.14	0.96 ± 0.041	1 ± 0.077	1 (active)
Cc1occc1C(=O)Nc1ccc(F)c(F)c1	1.07 ± 0.12	0.998 ± 0.16	1.11 ± 0.055	0.704 ± 0.042	1.07 ± 0.081	1.46 ± 0.14	0.927 (active)
CN(C)CCCN1c2ccccc2Sc2ccc(Cl)cc21 [Prestw-64]	0.227 ± 0.066	1.1 ± 0.059	1.94 ± 0.12	0.71 ± 0.037	2.26 ± 0.33	2.24 ± 0.35	0.634 (inactive)
O=C(NCc1cccc(Oc2ccccn2)c1)C1c2ccccc2Oc2ccccc21	0.52 ± 0.041	1.12 ± 0.088	0.883 ± 0.039	0.801 ± 0.077	1.01 ± 0.12	1.11 ± 0.27	0.992 (active)
